Screening results deposited in PubChem BioAssay by several laboratories.
A selection: hits, their analogues and other compounds. The true share with any hit is near 3.6%.
LMP1 NFkB inh: reduces LMP1-driven NF-kappaB luciferase signal; LMP1-induced NF-kappaB luciferase reporter cells, luminescence; inhibition, % at 12.5 µM; 350,000 compounds, 0.69% hits; AID 504558; in the data active = inhibition above about 41%;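 note: 0% = neutral control wells and 100% = reference inhibitor control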
TWEAK-Fn14 inh: TWEAK-Fn14 signaling inhibition | 360,000 compounds, 2% hits | AID 1159606 | inhibition, % at 10 µM | TWEAK-stimulated Fn14 reporter cells, luciferase luminescence, 8 h; in the data active = inhibition above about 50%
LGR2 antag: inhibitors of bursicon-induced Drosophila LGR2 receptor cAMP signaling; HEK293 LGR2, CRE-luciferase, bursicon-stimulated, 4 h; inhibition, % at 9.99 µM; 380,000 compounds, 0.35% hits; AID 720647;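 active = drop in luminescence signal, shown as inhibition above about 50% in the replicate tests, limit read from the data, passing the limit was not always enough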;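 note: agonist challenge used bursicon conditioned medium at about half maximal strength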
HSF1 activator: increases HSF-1 driven luciferase reporter signal. NIH3T3-HGL HSF-1 luciferase reporter, MG132, 8 h; 100% = twice DMSO control signal. activation, % at 9 µM. 300,000 compounds, 1.7% hits. AID 504408;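 active = mean replicate activation of at least 50% with a set share of replicates each reaching 50%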;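 note: 0% = median of the neutral control wells and 100% = twice that signal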
TROY signal inh: TROY signaling inhibition | Q293 LMP1-TROYcd NF-kB luciferase reporter, 4 h | inhibition, % at 10 µM | 360,000 compounds, 0.98% hits | AID 1347056;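 active = compounds whose plate-normalised and pattern-corrected inhibition of the luciferase reporter signal at the single screening dose is 50% or more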
HSF1 inh: HSF1 inhibition; NIH3T3-HGL HSE-luciferase, MG132-induced, luminescence 8 h; active compounds read low; activity change, negative = inhibition, % at 7.5 µM (by protocol); 300,000 compounds, 0.77% hits;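 active = more than half of replicate wells show activity change below -50%, luminescence cut by over half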;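 note: luciferase reports HSF-1 transcriptional activity via heat shock element; 0% = median of DMSO wells and -100% = zero luminescence signal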
Starred values were filed as active, the others as inactive; nt = no result shown.

SMILES | LMP1 NFkB inh | TWEAK-Fn14 inh | LGR2 antag | HSF1 activator | TROY signal inh | HSF1 inh
O=C(/C=C/Nc1ccccc1)c1ccccc1 | -26 | 37 | nt | 88* | -23 | 45
Cc1ccc(S(=O)(=O)n2ccc(=O)[nH]2)cc1 | -10 | -4 | 3 | -76 | -10 | -68*
C[C@H]1CCCCO[C@H](CN(C)Cc2ccc3c(c2)OCO3)[C@@H](C)CN([C@@H](C)CO)C(=O)c2cc(NC(=O)Nc3ccc(F)cc3)ccc2O1 | nt | nt | -18 | nt | nt | nt
O=C(NC1CCC1)[C@H]1[C@H](CO)[C@H]2Cn3c(ccc(-c4ccccc4F)c3=O)[C@H]2N1Cc1ccccn1 | nt | nt | 14 | nt | nt | nt
O=C(c1cc(-c2ccccc2)n[nH]1)N1CCc2c([nH]c3ccccc23)C1c1ccccn1 (stereo unspecified) | 5 | 59* | 1 | 50 | 41 | 31
CCOC(=O)/C(C#N)=C\c1cc(C)n(-c2ccccc2)c1C | -27 | 81* | nt | -69 | 79* | -63*
O=C(Cn1ncc(N2CCCC2)c(Cl)c1=O)c1ccc(Cl)cc1 | 20 | -5 | -41 | -7 | -58 | 0
Cc1cc(C)cc(NC(=O)/C=C/c2ccc([N+](=O)[O-])s2)c1 | -110 | -4 | -18 | 42 | -47 | 23
COc1ccccc1NC(=O)N1CC(=O)N2[C@@H](CO)[C@@H](c3ccc(C#CC4CC4)cc3)[C@@H]2C1 | nt | nt | -2 | nt | nt | nt
C[C@@H]1CN([C@@H](C)CO)C(=O)c2cc(NC(=O)c3ccncc3)ccc2O[C@H]1CN(C)C | nt | nt | 9 | nt | nt | nt
CCOC(=O)c1sc(N(Cc2ccccc2)C(=O)COC(=O)c2ccccc2O)nc1C | 9 | -25 | nt | 35 | -30 | -6
CCN1C=CC(=C2C(=O)c3ccccc3C2=O)C=C1 | 90* | 101* | nt | -79 | 68* | -76*
O=C(Nc1cccc(-c2cn3ccccc3n2)c1)c1cnccn1 | -37 | -16 | nt | 54* | -52 | 16
O=C(COC(=O)c1ccc(Cl)c([N+](=O)[O-])c1)NC1CCCC1 | 3 | 6 | -22 | 1 | 5 | -8
Cc1ccc(/C=C/C(=O)Nc2ccccc2C(N)=O)cc1 | 7 | -34 | -11 | 59* | -37 | 18
COC(=O)c1ccccc1-c1c2ccc(=N)cc-2oc2cc(N)ccc12 | 12 | 53* | 12 | nt | 17 | nt
C[C@@H]1CN([C@@H](C)CO)C(=O)c2cc(C#C[C@@H](C)O)cnc2O[C@@H]1CN(C)Cc1cccc(F)c1 | nt | nt | 5 | nt | nt | nt
O=C(/C=C/c1ccccc1)N1CCN(CC(O)COc2ccccc2)CC1 (stereo unspecified) | -1 | 5 | nt | -2 | 54* | 0
COc1ccc(NC(=O)c2ccc(Cl)nc2)cc1S(=O)(=O)N1CCOCC1 | -4 | 14 | -6 | nt | 5 | nt
COc1ccc(S(=O)(=O)Nc2ccc3c(c2)CC(=O)N([C@@H](C)CO)C[C@@H](C)[C@H](CN(C)C(=O)NC2CCCCC2)O3)cc1 | nt | nt | -1 | nt | nt | nt
CCN(C(=O)COC(=O)c1cc(-c2ccc3cc(OC)ccc3c2)nc2ccccc12)C1CCS(=O)(=O)C1 (stereo unspecified) | nt | nt | nt | 70* | nt | 36
CC1CCN(C2=NC(=O)/C(=C/c3ccccc3F)S2)CC1 | nt | 95* | 49 | -74 | 79* | -68*
CCOc1ccc(/C=N/NC(=O)c2ccoc2C)cc1OC | -16 | -2 | -40 | 13 | -55 | 20
CCOc1ccc2nc(NC(=O)c3ccc(S(=O)(=O)N4CCOCC4)cc3)sc2c1 | 0 | 8 | nt | -59 | 15 | -47
CCN(C(=O)COC(=O)c1cc(OC)ccc1Br)C1CCS(=O)(=O)C1 (stereo unspecified) | 2 | -16 | 12 | nt | 1 | nt
SMILES | LMP1 NFkB inh | TWEAK-Fn14 inh | LGR2 antag | HSF1 activator | TROY signal inh | HSF1 inh
N#Cc1c(Sc2ncc(C(F)(F)F)cc2Cl)nsc1C/C=N\OCc1ccccc1Br | -3 | 67* | -14 | 13 | nt | 8
CSc1nccn1C(=O)c1ccccc1[N+](=O)[O-] | 4 | 108* | 6 | -56 | -9 | -43
O/N=C/c1cc(Cl)ccc1OCc1ccccc1Cl | 3 | 18 | nt | 5 | -8 | 0
CC1(C)CC(=O)C(N=Nc2ccc(Br)cc2)=C(O)C1 | nt | -1 | -19 | 14 | -11 | 2
Fc1ccc(CNCc2ccccc2Cl)cc1 | -4 | 0 | -27 | -61 | 13 | -53*
O=C(COC(=O)Cc1c(Cl)cccc1Cl)Nc1ccc(OC(F)(F)F)cc1 | 1 | -26 | 25 | -86 | -14 | -84*
O=C(CCCCCNC(=O)N1CCn2c1nc1ccccc12)NCc1ccc(Cl)cc1 | -1 | -4 | 7 | 51* | 1 | 32
CN1CCN(S(=O)(=O)c2cccc(C(=O)NCCC3=CCCCC3)c2)CC1 | 1 | 6 | -2 | -82 | -15 | -76*
Cc1ccccc1S(=O)(=O)N1[C@H](C#N)[C@@H](c2ccc(C#CC3CC3)cc2)[C@@H]1CO | nt | nt | 12 | nt | nt | nt
Cc1ccc(CNC(=O)C2CCN(S(=O)(=O)c3c(C)noc3/C=C/c3ccco3)CC2)cc1 | 83* | 17 | 12 | 27 | 15 | 16
C1CCC(c2nn3c(-c4n[nH]c5c4CCC5)nnc3s2)CC1 | -6 | 16 | nt | -18 | -7 | -15
CCN1C(=O)CSc2ccc(C(=O)NCc3ccc(OC)cc3)cc21 | 10 | 7 | 6 | 52* | 10 | 19
CN=C1SC(CC(=O)Nc2ccccc2F)C(=O)N1/N=C/c1ccc(O)c(OC)c1 (stereo unspecified) | 2 | -19 | -14 | 40 | -31 | 20
CC(C(=O)O)c1ccc(N2Cc3ccccc3C2=O)cc1 (stereo unspecified) | 30 | 70* | nt | 23 | 8 | 8
Cc1ccc(-c2ccc3c(c2)O[C@H](CN(C)C(=O)C2CC2)[C@@H](C)CN([C@H](C)CO)S3(=O)=O)cc1 | nt | nt | -12 | nt | nt | nt
COCCCNC(=O)CC(NS(=O)(=O)c1ccc(OC)cc1)c1ccc(OC)cc1 (stereo unspecified) | 3 | -2 | 24 | -12 | 10 | -5
Cc1ccc(NC(=O)c2cnn(-c3ccccc3)c2C)cc1C | 8 | 85* | 85* | -9 | 63* | -8
CCNc1nc(CN2CCOCC2)nc2sc3c(c12)CCC3 | 65* | -2 | -10 | 0 | -1 | -2
O=C(O)COc1ccccc1/C=C1\C(=O)Nc2ccc(Br)cc21 | -2 | 36 | -3 | 14 | 13 | -8
CCN1CCN(CCNC(=O)c2ccc(/C=C3/Sc4ccccc4N(Cc4cccc(Cl)c4)C3=O)cc2)CC1 | -11 | -38 | 52* | 11 | 83* | 2
